# Measured values reported in PubChem BioAssay AID449762 (Southern Research Specialized Biocontainment Screening …, 2010).
# Out of some 330,000 compounds screened, about 1,900 (0.58%) were called active. Inconclusive results (about 4%) are left out. Only a sample is shown. Measured potencies and affinities stand elsewhere. Values without a mark were called inactive. Rule as the data show it: inconclusive = inhibition above about 70% without an active follow-up result; inactive = below that.
# Experiment: M. tuberculosis growth inhibition, HTS (AID 449762);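 also: bacterial growth assessed after seven days of incubation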
# Details: M. tuberculosis H37Rv growth inhibition, 7H9 media; at 25 µM; stronger effect = higher value
row,Compound,inhibition
1,COC(=O)c1ccc(CSc2nnc(CNC(=O)c3ccccc3F)o2)o1,4.26%
2,Cc1c(C2(O)CCCCC2)[nH]c2cc(C(F)(F)F)ccc12,15.3%
3,CCc1c(C2(O)CCCCC2)[nH]c2ccc(C#N)cc12,5.4%
4,Cc1nn(S(=O)(=O)c2ccc(C(C)C)cc2)c(C)c1S(=O)(=O)N1CCOCC1,-4.31%
5,Cc1nn(CC(=O)NCCCN2C(C)CCCC2C)c(=O)c2cc3occc3n12 (configuration not stated),5.96%
6,CCCc1nc([N+](=O)[O-])c(S(=O)(=O)c2ccccc2)n1CC(C)C,10%
7,CCCn1c(CC)nc([N+](=O)[O-])c1Sc1ccc(C)cc1,-12%
8,CN(CC(=O)Nc1ccc(OC(F)(F)F)cc1)C(=O)/C=C/c1ccco1,5.57%
9,Cc1ccc(NC(=O)CN(C)C(=O)/C=C/c2ccc3c(c2)OCO3)cc1,6.72%
10,CCCCc1c(O)nc(SCC(=O)N2CCCCC2)[nH]c1=O,17.7%
11,COc1ccc(-c2nnc(SCC(=O)NC3CCCC3)n2C)cc1,-3.82%
12,Cc1ccc(C(=O)/C=C/c2ccc3c(c2)OCO3)o1,1.84%
13,Cc1ccc(C(=O)/C=C/c2ccccc2)o1,4.37%
14,CC1CCCCN1S(=O)(=O)c1cccc2nonc12 (configuration not stated),-1.08%
15,CCC(CC)NC(=O)c1cc2c(C)nn(Cc3ccccc3Cl)c2s1,-1.27%
16,Cc1nn(Cc2ccccc2Cl)c2sc(C(=O)NC(C)(C)C)cc12,30.5%
17,CCCNC(=O)CCNC(=O)c1ccc(C(C)(C)C)cc1,-4.92%
18,CCCCNC(=O)CCNC(=O)c1ccc(C(C)(C)C)cc1,-8.34%
19,O=C(CSc1nnc(-c2c[nH]c3ccccc23)o1)N(Cc1ccccc1)c1ccc(F)cc1,-6.56%
20,Cc1nc(SCc2nc3ccccc3[nH]2)c2oc3ccc(Br)cc3c2n1,18%
21,Cc1ccccc1CN1C(=O)[C@@H]2Cc3c([nH]c4ccccc34)C(C)(C)N2C1=O,8.29%
22,Cc1ccccc1CN1C(=O)[C@H]2Cc3c([nH]c4ccccc34)C(C)(C)N2C1=O,-6.56%
23,C/C=C(\C)C(=O)NCCN1C2=NC[C@H](C)N2C[C@@H]1Cc1ccc(OC)cc1,0.12%

row,Compound,inhibition
1,COc1ccc(-c2cc(C3CCN(c4ccc(C(C)=O)cc4[N+](=O)[O-])CC3)[nH]n2)cc1,2.56%
2,Nc1nc(Cl)cc(N2CCC(c3cc(-c4ccc(Cl)cc4)n[nH]3)CC2)n1,4.43%
3,CC(=O)c1ccc(N2CCC(c3cc(-c4ccc(Cl)cc4)n[nH]3)CC2)c([N+](=O)[O-])c1,-1.54%
4,COc1ccc(OC)c(-c2cc(C3CCN(c4cc(Cl)nc(N)n4)CC3)[nH]n2)c1,-10.8%
5,Cc1cc(OCC(=O)NCc2ccccn2)c2c(C)c(Cc3ccccc3)c(=O)oc2c1,3.29%
6,O=C(CN(Cc1cccs1)C(=O)CN1C(=O)COc2ccccc21)NCc1ccco1,-10.2%
7,COc1ccc(S(=O)(=O)N2CCN(C(=O)CCNC(=O)c3ccccc3Cl)CC2)cc1,-12.2%
8,COc1cc(OC)nc(Oc2cc(/C=N/O)ccc2OC)n1,6.12%
9,O=C(O)c1ccccc1NS(=O)(=O)c1ccc(NN=Cc2ccc(F)cc2)c([N+](=O)[O-])c1,9.86%
10,OC1(c2ccc(F)cc2)CCN(Cc2nnnn2Cc2cccs2)CC1,5.23%
11,O=C(O)CSc1nnnn1-c1ccc2c(c1)OCCO2,-0.83%
12,CC(C)OC(=O)CSc1nnnn1-c1ccc2c(c1)OCCO2,-0.39%
13,O=C(NCCC1=CCCCC1)C1CCN(S(=O)(=O)c2cccc(C(F)(F)F)c2)CC1,5.79%
14,Nc1nnc(SCCN2C(=O)c3ccccc3C2=O)s1,-1.41%
15,CCOC(=O)CSc1snnc1C,-6.63%
16,CSc1nsc(SCCN2C(=O)c3ccccc3C2=O)n1,2.52%
17,CCOC(=O)CSc1nn(C)c(=S)s1,0.33%
18,Cc1cc(C)nc(NC(=O)CSc2nn(-c3ccccc3)c(=S)s2)n1,-0.15%
19,CCOC(=O)CSc1nnc(-c2ccccc2)c(=O)[nH]1,-2.8%
20,Cc1ccc(NC(=S)N(CCN(C)C)C(C)c2cccnc2)c(C)c1 (configuration not stated),4.11%
21,COC(=O)c1cc(OC)c(OC)cc1NC(=O)c1c(-c2ccccc2Cl)noc1C,-3.97%
22,Cc1ccc(-c2csc(NC(=O)c3ccccc3Cl)c2C(=O)O)cc1,13.9%
23,CSc1cccc(NC(=O)C2C3C=CC4(O3)C2C(=O)N(CCCN2CCOCC2)C4C(=O)NC2CCCCC2)c1 (configuration not stated),3.36%

row,Compound,inhibition
1,O=C(c1ccccc1F)N1CCN(S(=O)(=O)c2ccc3ccccc3c2)CC1,7.72%
2,COc1ccc(NS(=O)(=O)c2cc(NC(=O)C3CC3)ccc2N2CCCCC2)cc1,1.69%
3,CC(=O)N1CCn2c3c(c4cc(C)ccc42)CCCC31 (configuration not stated),4.84%
4,Cc1ccc2c(c1)c1c3n2CCN(C(=O)CN2CCN(C)CC2)C3CCC1 (configuration not stated),-3.37%
5,CC(C)CCN1CCN(CC(c2ccccc2)c2ccccc2)CC1CCO (configuration not stated),-4.44%
6,COCCn1c(=N)c(C(=O)NCc2ccco2)cc2c(=O)n3cc(C)ccc3nc21,0.47%
7,Cc1ccc(Cn2c(=N)c(C(=O)NCc3ccco3)cc3c(=O)n4ccccc4nc32)cc1,4.13%
8,COc1ccc(NC(=O)CN2CCN(c3nc(-c4ccc(F)cc4)cs3)CC2)c(OC)c1,8.68%
9,O=[N+]([O-])c1ccc(F)c(N=Cc2ccc(Br)s2)c1,1.92%
10,COc1ccc(-c2coc3cc(OC(=O)N4CCOCC4)ccc3c2=O)cc1,10.6%
11,CCN(CC)C(=O)Oc1ccc2c(=O)c(-c3ccccc3)coc2c1,64.8%
12,CCOc1ccc(N(CC(=O)Nc2cc(C)cc(C)c2)S(C)(=O)=O)cc1,7.61%
13,N#C/C(=C/c1ccccc1[N+](=O)[O-])C(=O)NCc1ccco1,-4.24%
14,CCCCSC1=NN1c1nc(N)nc(C)c1CC,-7.73%
15,CC1CN(C(=S)c2cccc([N+](=O)[O-])c2)CC(C)O1 (configuration not stated),-2.37%
16,CC1CN(C(=O)c2cc([N+](=O)[O-])cc([N+](=O)[O-])c2)CC(C)O1 (configuration not stated),-5.16%
17,Cc1nn(CC(C)C(=O)N2CCN(S(=O)(=O)c3ccc(Cl)cc3)CC2)c(C)c1C (configuration not stated),-2.72%
18,CCCCCCCCc1nc(SC(C)C(=O)O)n[nH]1 (configuration not stated),-1.56%
19,COc1ccc(C2Nc3ccccc3NC3=C2C(=O)CC(C)(C)C3)c(OC)c1OC (configuration not stated),8.53%
20,COc1ccc(NC(=O)c2ccc([N+](=O)[O-])o2)cc1,6.03%
21,COc1ccc(-c2nnc(NC(=O)CS(=O)(=O)c3ccc(F)cc3)o2)c(OC)c1,7.17%
22,COc1ccc(S(=O)(=O)N(C)CC(=O)NCc2ccco2)cc1Cl,2.22%
23,CCCn1nnc(NC(=O)COc2ccccc2Cl)n1,-5.02%

row,Compound,inhibition
1,CCCn1nnc(NC(=O)COc2ccc(C3CCCCC3)cc2)n1,-1.63%
2,Cc1cc(C(=O)N(C)CC2CCCN(CCc3ccc(F)cc3)C2)c(C)o1 (configuration not stated),-2.12%
3,N=C1c2ccccc2CN1NC(=O)COc1ccc(Cl)cc1,-8.46%
4,CCc1nn(CCCC(=O)N2CCc3ccccc3C2)c(=O)c2cc3occc3n12,-0.11%
5,COc1cccc(NC(=O)CSc2nc(O)c(C)c(=O)n2-c2ccc(C)cc2)c1,-11.9%
6,CCOc1ccc(-n2c(SCC(=O)Nc3ccc(C(=O)O)cc3)nc3ccccc3c2=O)cc1,1.72%
7,Cc1ccc(NC(=O)CSc2cn[nH]n2)cc1,-2.03%
8,CC(=O)c1ccc(NC(=O)CSc2cn[nH]n2)cc1,4.87%
9,Cc1nnc(NC(=O)CSc2nnc(Cc3cccn3C)n2C)s1,-5.68%
10,Cc1ccc(S(=O)(=O)N(C)C)cc1NC(=O)c1cccnc1Oc1ccccc1,-2.85%
11,O=C(Nc1ccc2c(c1)OCO2)c1cnn2c1NC(c1ccco1)CC2C(F)(F)F (configuration not stated),-5.12%
12,COc1ccc(-c2[nH]ncc2CN(C)Cc2ccccn2)c(OC)c1,4.69%
13,O=C(NCc1ccccn1)c1cc2c(ccc3ccccc32)oc1=O,-2.34%
14,CCOC(=O)N1CCC(N2Cc3cccc(C(=O)Nc4cc(F)ccc4F)c3C2=O)CC1,-1.17%
15,CCOC(=O)c1ccccc1NC(=O)c1cccc2c1C(=O)N(C1CCN(C(=O)OCC)CC1)C2,-3.66%
16,Cc1ccc(C2C3=C(CCCC3=O)N=C3c4ccccc4C(=O)C32)cc1 (configuration not stated),4.41%
17,O=C1CCCC2=C1C(c1ccccc1)C1C(=O)c3ccccc3C1=N2 (configuration not stated),0.55%
18,CCO[C@@H]1OC(C(=O)NCc2ccccc2)=C[C@H](C)[C@H]1CCCO,0.33%
19,CCOC(=O)CSC1=C(C#N)C(C)C2=C(CCCC2=O)N1 (configuration not stated),10.6%
20,CCOC(=O)CSC1=C(C#N)C(c2ccccc2C)C2=C(CCCC2=O)N1 (configuration not stated),-2.12%
21,Clc1cccc(CN2CCSCC2)c1Cl,5.96%
22,O=C(OCc1ccc(O)cc1)c1c(-c2ccsc2)oc2ccc(N3CCOCC3)cc12,-0.88%
23,COc1ccc(/C=C/c2c(-c3cccc(C)c3)oc3ccc(N4CCOCC4)cc23)cc1,-2.46%
